Experiment in all cases: NCI-60 one-dose screen, 48 h (100 = growth as untreated, 0 = no growth, -100 = all killed)
Experiment [1] has as its system HCT-15 colon. As to conditions: 10 µM unless noted.
Experiment [2] concerns HT29 colon. As to conditions: 10 µM unless noted.
Experiment [3] concerns SNB-75 CNS. The note with it: 10 µM unless noted.
Experiment [4] has as its system U251 CNS. As to conditions: 10 µM unless noted.
In experiment [5] the test system is PC-3 prostate. The note with it: 10 µM unless noted.
Experiment [6] relates to SK-MEL-5 melanoma. As to conditions: 10 µM unless noted.
The test system of experiment [7] is UACC-62 melanoma. As to conditions: 10 µM unless noted.
In experiment [8] the test system is LOX IMVI melanoma. As to conditions: 10 µM unless noted.
Experiment [9] deals with SK-MEL-28 melanoma. As to conditions: 10 µM unless noted.
For experiment [10], the system named is SK-MEL-2 melanoma. As to conditions: 10 µM unless noted.
For experiment [11], the system named is SN12C renal. The note with it: 10 µM unless noted.
In experiment [12] the test system is UO-31 renal. The note with it: 10 µM unless noted.
The subject of experiment [13] is TK-10 renal. The note with it: 10 µM unless noted.
Experiment [14] concerns ACHN renal. The note with it: 10 µM unless noted.
Experiment [15] relates to CAKI-1 renal. The note with it: 10 µM unless noted.
The test system of experiment [16] is A498 renal. As to conditions: 10 µM unless noted.
The subject of experiment [17] is CCRF-CEM leukemia. The note with it: 10 µM.
The test system of experiment [18] is MOLT-4 leukemia. As to conditions: 10 µM unless noted.
Experiment [19] relates to SNB-19 CNS. As to conditions: 10 µM unless noted.
The test system of experiment [20] is EKVX NSCLC. As to conditions: 10 µM.

Molecules are shown by their SMILES. About 83,000 compounds went through this panel and 20% of them were active in at least one assay; those are over-represented in the sample as a whole.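 Cells were grown in 96-well plates and exposed to the test compound at a single concentration for 48 hours; results are reported as percent growth, with values below 10 considered active.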 Unmarked numbers belong to inactive results. Activity calls are given as the source filed them.

`CC1(C)NC(=S)NC1=O`: the growth in experiment [1] was 102%; in experiment [2], 105%; in [3], 89.9%; in experiment [4], 98.4%; in [5], 95.5%; in [6] it was 101%. Moreover, the growth in experiment [7] was 108%; in experiment [8] it was 97.5%; in experiment [9], 110%; in experiment [10], 129%; in experiment [11], 105%; in experiment [12], 90.6%. Moreover, the growth was 112% in [13]; 109% in experiment [14]; 97.8% in [15]; 88.3% in experiment [16]; 88.2% in experiment [17]; 90.8% in experiment [18].

As to `N#CCc1ncc(-c2ccc(C(F)(F)F)cc2)c(NC2CCCCCC2)n1`, the growth in experiment [1] is 22.1% [100 µM]; in experiment [2], 14% [100 µM]; in experiment [3] it was 52.5% [100 µM]; in experiment [19], 45.2% [100 µM]; in experiment [5], -3.13% [100 µM] (active); in [6] it was 22.9% [100 µM]. Besides, the growth in [7] was 42.1% [100 µM]; in experiment [8], 25% [100 µM]; in experiment [9] it was 65.8% [100 µM]; in experiment [10], -22.1% [100 µM] (active); in experiment [11], 30.4% [100 µM]; in experiment [13], 61.2% [100 µM]. Also, the growth in experiment [14] is 18.4% [100 µM]; in [16] it was 1.91% [100 µM] (active); in experiment [18], -4.66% [100 µM] (active).

As for `Cc1ccc(OCCn2ccc(=O)n(CCOc3ccc(Cl)cc3C(=O)c3cc(C)cc(C)c3)c2=O)cc1`, the growth in experiment [1] was 27.8%; in [2] it was 18.9%; in experiment [3], 33.5%; in experiment [19], 57.5%; in experiment [5], 29.2%; in experiment [6], 49.2%. The growth is 32.7% in [7]; 47% in experiment [8]; 68.3% in experiment [9]; 41.2% in [10]; 47% in experiment [20]; 62% in experiment [11]. Also, the growth in experiment [13] is 61.7%; in experiment [14] it was 60.6%; in [15], 47.6%; in experiment [16], 33.7%; in experiment [17], 25.7%; in experiment [18] it was 19.2%.

Take `CCOC(=O)c1c(C)oc2ncnc(Nc3ccc(NC(=O)Nc4ccc(CC)cc4)cc3)c12`: the growth in experiment [1] was 105%; in [2], 103%; in [3], 80.6%; in experiment [19], 98%; in experiment [5], 90.8%; in experiment [6], 93.8%. Also, the growth is 108% in experiment [7]; 100% in experiment [8]; 120% in experiment [10]; 102% in [20]; 107% in experiment [11]; 94.8% in experiment [12]. Also, the growth in experiment [13] was 112%; in [14], 98.9%; in experiment [15] it was 98.4%; in [16], 109%; in [17] it was 93.8%; in [18] it was 98.7%.

Regarding `CCCCCSc1ccc2nc(NC(=O)OCCC)sc2c1`, the growth in experiment [1] was 26.1%; in [2] it was 15.9%; in experiment [3], 13.3%; in [19] it was 40.9%; in [5], 27.7%; in [6] it was 17.7%. Also, the growth is 31.1% in experiment [7]; 38.6% in experiment [8]; 51.7% in [10]; 34.2% in [20]; 51.8% in experiment [12]; 70.1% in [13]. Besides, the growth in experiment [14] is 42.8%; in [15], 32.4%; in experiment [16] it was 11.2%; in experiment [17], 20.3%; in experiment [18], 30.7%.

In the case of `CN(CCC#N)c1ccc(/C=C(\C#N)c2cccc(C(F)(F)F)c2)cc1`, the growth in experiment [1] is 39.9%; in experiment [2] it was 23.5%; in [3], 90.1%; in [19], 79%; in experiment [5] it was 61.1%; in [6] it was 57.8%. Further, the growth in [7] was 55.3%; in experiment [8], 63.2%; in experiment [9] it was 71.9%; in [10], 51%; in [11], 72.1%; in experiment [12], 53.4%. The growth was 69.3% in [13]; 76.1% in experiment [14]; 49.8% in experiment [15]; 74.1% in experiment [16]; 53.8% in experiment [18].

In the case of `CSc1nc(N)n2nccc2n1`, the growth in experiment [1] was 108%; in experiment [2], 102%; in [3] it was 78.5%; in experiment [19], 99.7%; in experiment [5], 93.5%; in [6], 98.8%. In addition, the growth in experiment [7] is 98.6%; in [8] it was 97.4%; in experiment [9], 98.5%; in experiment [10], 115%; in experiment [11], 96.8%; in experiment [12], 65.4%. Further, the growth is 99.8% in experiment [13]; 112% in experiment [14]; 70.6% in experiment [15]; 109% in experiment [16]; 98.9% in experiment [18].

In the case of `CNc1ccc(Nc2ccc(S(=O)(=O)O)cc2)c2c1C(=O)c1ccccc1C2=O`, the growth in experiment [1] is 98.6%; in experiment [2], 105%; in [3] it was 101%; in experiment [19], 104%; in [5], 101%; in [6], 99.9%. Moreover, the growth was 94.6% in [7]; 88.2% in experiment [8]; 112% in experiment [9]; 130% in experiment [10]; 92.8% in experiment [11]; 102% in [12]. Further, the growth in [13] is 126%; in experiment [14], 98.7%; in [15], 91.9%; in [16], 113%; in experiment [17], 89.2%; in [18] it was 106%.

As for `COc1cc2c(c3c1c(=O)c1cccc(F)c1n3C)C=CC(C)(C)O2`, the growth in experiment [1] was 71.8%; in experiment [2], 74.6%; in experiment [3] it was 99.1%; in experiment [19], 104%; in [5], 72.3%; in [6], 94.2%. Moreover, the growth in experiment [7] is 75.6%; in [8] it was 88.8%; in experiment [9] it was 94.4%; in experiment [10], 113%; in experiment [11] it was 64.3%; in experiment [12], -26.5% (active). The growth is 95.2% in experiment [13]; 47.9% in experiment [14]; -64% (active) in experiment [15]; 90% in experiment [16]; 85.2% in experiment [18].

The values are drawn from PubChem BioAssay (NCI).
